High-throughput results (PubChem)
In the library only some 4% were active in any assay of this set; here they are far more common.
D1 ag: agonists of human D1 dopamine receptor; hit rate 1% among 360,000; activation, % at 2 µM; HEK293 T-REx D1 cells, calcium flux, agonist mode; AID 504660; P21728
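Tetracycline-induced HEK293 TREx D1 cells, force-coupled to calcium signalling, were dye-loaded with a no-wash calcium kit. Compound was pin-added after a 10 s baseline. Fluorescence was read kinetically at 1 cycle/s for 180 s, with calcium rises flagged as agonism.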
D1 PAM: human D1 dopamine receptor positive modulation; P21728; HEK293 TREx D1 cells, calcium flux, dopamine EC20 potentiation; potentiation, % at 10 µM; hit rate 0.036% among 360,000; AID 504651; in the data active = potentiation above about 30%
TRHR enhancer: allosterically enhances the human TRH receptor; enhancement, % at 2 µM; TRHR cells, fluo-8 calcium fluorescence, EC20 TRH enhancement; P34981; hit rate 0.66% among 360,000; in the data active = enhancement above about 30%
Target sequence (P34981 whole entry, looked up): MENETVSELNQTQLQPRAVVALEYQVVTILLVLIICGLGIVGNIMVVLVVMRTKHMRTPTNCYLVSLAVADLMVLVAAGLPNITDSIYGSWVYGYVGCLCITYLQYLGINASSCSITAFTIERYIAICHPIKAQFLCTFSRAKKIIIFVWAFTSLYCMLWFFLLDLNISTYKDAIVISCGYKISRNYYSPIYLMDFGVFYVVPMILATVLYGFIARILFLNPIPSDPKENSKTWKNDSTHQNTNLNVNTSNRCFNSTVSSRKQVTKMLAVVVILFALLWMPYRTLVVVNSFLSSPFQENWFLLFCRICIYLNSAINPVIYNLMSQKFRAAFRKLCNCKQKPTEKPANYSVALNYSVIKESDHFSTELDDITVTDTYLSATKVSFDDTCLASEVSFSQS
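Enhancer read-out: after compound pinning and an initial kinetic agonist-mode read, an EC20 of TRH (10 nM final) was injected and fluo-8 calcium signal (Ex 480/Em 530) followed at 1 s/cycle for 100 cycles in TRHR-expressing cells.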
GRP78 ERSR act: inducers of ER stress response in human glioma cells; U87-MG GRP78 promoter luciferase reporter, 16 h; Potency, µM, usual class: activators; hit rate 0.02% among 420,000; active = well fitted activation curve with a large enough effect; inconclusive = small, poorly fitted or top-dose-only effect; inactive = no such curve, though single readings can be large or run the other way; note: series mostly up to about 76 µM; nearly all actives have a fitted effect of over 35% in size
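Stably transfected U87-MG glioma cells carrying a GRP78-based luciferase sensor; 16 h compound incubation. Luminescence end-point read 10 min after Bright-Glo addition at room temperature.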
TRHR agonist: agonists of human TRH receptor. TRHR cells, calcium flux fluo-8, FDSS agonist mode. activation, % at 2 µM. hit rate 0.18% among 360,000. P34981
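Read-out: compound-evoked intracellular calcium rise in TRHR cells, fluo-8 dye, kinetic FDSS fluorescence at 1 s/cycle following a 10-cycle baseline. Cells cultured overnight before dye loading (30 min–1.5 h, RT).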
D1 antagonist: human D1 dopamine receptor antagonism. AID 504652. HEK293 TREx D1 cells, calcium flux, dopamine EC80; hits give low values. activity change, negative = inhibition, % at 10 µM. hit rate 3.2% among 360,000. P21728; in the data active = activity change below about -30%
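Cells carrying a force-coupled, tetracycline-inducible human D1 receptor report calcium flux. Each well gets a 10 s baseline, compound with 180 s monitoring, then an EC80 dopamine stimulus with a second 180 s kinetic read.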
Of the large screens only hits and unclear results are named; the others gave an inactive call; ! = not confirmed by another sample. Cut-off read from the data, not from the text of the source, unless noted: active = activation above about 30%; inactive = the rest.

COc1ccc(CCNCc2ccncc2)cc1OC	none
O=C1NC(=O)C(=Cc2coc3ccccc3c2=O)C(=O)N1	none
COC(=O)C1=C(c2ccc(F)cc2F)C[C@@H]2CC[C@H]1N2C(=O)N1CCC(O)(c2ccc(Cl)cc2)CC1	D1 antagonist -46
CCCC(C)C1(CC)C(=O)NC(=Nc2ccccc2OC)NC1=O (stereo unspecified)	none
O=C(COc1ccccc1)c1cn(Cc2ccccc2)c2ccccc12	D1 ag 30
C=CCN1C(=O)NC(=O)C(CCc2ccncc2)(CCc2ccncc2)C1=O	none
COC(=O)C1=C(c2ccc(-c3ccccc3)c(F)c2)C[C@@H]2CC[C@H]1N2C(=O)NCCO	D1 antagonist -40
N#Cc1c(/N=C/c2ccc(O)cc2O)sc2c1C1CCN2CC1	D1 ag 34
Cc1cccc(-n2c(O)c(/C=C3/C(c4ccccc4)=Nc4ccccc43)c(=O)[nH]c2=O)c1	none
COc1ccc(N=Cc2c(O)n(Cc3ccccc3)c(=S)[nH]c2=O)c(OC)c1	none
Cc1cccc(N2CCc3c2nc2ccccc2c3N)c1	D1 antagonist -32!
COC(=O)C1=C(c2ccc(F)cc2OCc2ccccc2)C[C@@H]2CC[C@H]1N2C(=O)N1CCC(O)CC1	TRHR enhancer 37
O=C(c1cc(C(=O)NCc2ccccc2)c(=O)n(Cc2ccccc2)c1)c1cc(Cl)ccc1O	none
COC(=O)C1=C(c2ccc(C(C)=O)cc2)C[C@@H]2CC[C@H]1N2C	none
CCCCN1C(=O)/C(=C\c2ccco2)C(=O)N(CCc2ccccc2)C1=O	none
COc1ccc(CCNCc2ccc(Br)cc2)cc1OC	D1 ag 43
Cc1nc2c(c(=O)[nH]1)C(c1ccc([N+](=O)[O-])cc1)c1c(c3ccccc3oc1=O)O2 (stereo unspecified)	none
Fc1cccc(F)c1CN1CCN(c2ccc(Cl)cc2)CC1	none
CN1CCC(N(C)c2nc(-c3ccc([N+](=O)[O-])cc3)nc3ccccc23)CC1	D1 ag 37
COC(=O)C1=C(c2ccc(C(C)=O)cc2)C[C@@H]2CC[C@H]1N2C(=O)NC(C)C	D1 antagonist -91
CCOC(=O)C1SC2(C(F)(F)F)CC1(O)c1c(C)cc(C)nc1O2 (stereo unspecified)	none
C(CCc1nn[nH]n1)CCc1nn[nH]n1	D1 antagonist -37
CN1/C(=C\C=C2C(=O)NC(=S)NC2=O)C(C)(C)c2ccccc21	D1 ag 484, TRHR agonist 175
CN(C)CCCNCC(=O)Nc1ccc(Cl)cc1C(=O)c1ccccc1	none
CCCNC(=O)N1[C@H]2CC[C@@H]1C(C(=O)OC)=C(c1ccc(-c3ccccc3)c(F)c1)C2	none
CP(=O)(O)CN1CCCCC1	none
Cc1cc(C)cc(-n2c(O)c(C=Nc3ccc(N4CCOCC4)cc3)c(=O)[nH]c2=S)c1	D1 ag 35
Fc1ccccc1N1CCN(Cc2c(F)cccc2F)CC1	TRHR enhancer 37
CC(C)NC(C)C(=O)c1ccc2ccccc2c1 (stereo unspecified)	TRHR enhancer 37, D1 antagonist -34
CCOc1ccc(N2C(=O)NC(=O)/C(=C\c3ccccc3[N+](=O)[O-])C2=O)cc1	D1 antagonist -46
c1cncc(CNC2=NCCCCC2)c1	D1 antagonist -47
CC(C(=O)c1ccc2ccccc2c1)N1CCCCC1 (stereo unspecified)	none
NC[C@H](CP(=O)(O)O)c1ccc(Cl)cc1	none (no result: D1 ag, D1 PAM, TRHR enhancer, TRHR agonist, D1 antagonist)
C/C=C(\C)C(=O)OC1C(C)=C2C(C1OC(=O)CCCCC)C(C)(OC(C)=O)CC(OC(=O)CCC)C1(O)C2OC(=O)C1(C)O (stereo unspecified)	D1 ag 109, D1 antagonist -31 (no result: GRP78 ERSR act)
COC(=O)C1=C(c2ccccc2OCc2ccccc2)C[C@@H]2CC[C@H]1N2C(=O)NCCc1ccc(F)cc1	D1 antagonist -39
O=C(OCC(=O)c1ccc([N+](=O)[O-])cc1)/C(=C/c1ccc(Cl)cc1)NC(=O)c1ccccc1	D1 antagonist -34
Cc1ccc(CN2C3CCCC2CC(NC(=S)NCc2ccccc2)C3)cc1 (stereo unspecified)	D1 ag 34, D1 antagonist -75
COC(=O)C1=C(c2ccc(F)cc2OCc2ccccc2)C[C@@H]2CC[C@H]1N2C(=O)NCc1ccccc1	none
COC(=O)C1=C(c2ccc(Cl)c(C(F)(F)F)c2)C[C@@H]2CC[C@H]1N2C(=O)N1CCCC1	D1 antagonist -42
CCC1(CC)C(=O)NC(=Nc2cccc(C(F)(F)F)c2)NC1=O	D1 ag 31
CCN(CC)CCNCC(=O)Nc1ccc(Cl)cc1C(=O)c1ccccc1	D1 antagonist -38
CC=C(C)C(=O)O[C@H]1C(C)=C2[C@@H]3OC(=O)[C@@](C)(O)[C@@]3(O)[C@@H](OC(=O)CCC)C[C@](C)(OC(C)=O)[C@@H]2[C@@H]1OC(=O)CCCCCCC	none (no result: D1 ag, D1 PAM, TRHR enhancer, TRHR agonist, D1 antagonist)
C=C(C)CN1CC[C@]23c4c5ccc(O)c4O[C@H]2c2[nH]c4ccccc4c2C[C@@]3(O)C1C5	D1 antagonist -80 (no result: GRP78 ERSR act)
CCCCSP(=O)(SCCCC)SCCCC	none (no result: D1 ag, D1 PAM, TRHR enhancer, TRHR agonist, D1 antagonist)
CCCCCc1nc2ccccc2c(=O)n1-c1ccc(C)cc1	none
Clc1ccc(CNC2CN3CCC2CC3)cc1 (stereo unspecified)	D1 antagonist -75
CC1(C)OC(c2ccccc2)=C/C(=C/C=C2C(=O)NC(=S)NC2=O)O1	none
CCc1ccccc1NC(=O)c1cccn(Cc2ccccc2F)c1=O	none
Cn1cc(C=O)c2nccnc21	none (no result: D1 ag, D1 PAM, TRHR enhancer, TRHR agonist, D1 antagonist)
Cc1ccccc1-n1c(O)c(/C=C2/C(c3ccccc3)=Nc3ccccc32)c(=O)[nH]c1=O	D1 antagonist -50
Oc1ccc2c3c1OC1c4oc5ccccc5c4C[C@@]4(O)[C@@H](C2)N(CC2CC2)CC[C@]314 (stereo partly specified)	none (no result: D1 ag, D1 PAM, TRHR enhancer, TRHR agonist, D1 antagonist)
COC(=O)C1=C(c2ccc(Cl)c(C(F)(F)F)c2)C[C@@H]2CC[C@H]1N2C(=O)N1CCOCC1	none
O=c1[nH]c(=S)n(-c2ccc(Br)cc2)c(O)c1C=Nc1ccc(N2CCOCC2)cc1	none
Cc1[nH]c2ccccc2c1CCCNC1CCCCC1	D1 ag 37
CCOc1ccccc1CN1C2CCC1CC(c1ccc(C)cc1)C2 (stereo unspecified)	D1 antagonist -41
CC/C(=C\C=C\[C@@H]1C=C[C@@H]2CCC[C@H]2[C@@H]1C(=O)c1ccc[nH]1)[C@@H]1O[C@@H]([C@@H](C)C(=O)O)CC[C@@H]1C	GRP78 ERSR act inconclusive, D1 antagonist -60
C=CCN1C(=O)NC(=O)/C(=C/c2cccn2C)C1=O	none
COc1cc(/C=C/c2nc3ccccc3c(=O)n2-c2cccc(O)c2)ccc1O	none
